# Measured values from PubChem BioAssay AID651610 (Broad Institute, 2012).
# About 3,900 (1.1%) of roughly 360,000 compounds were called active. Shown is part of a subset that was picked to be rich in actives. Unmarked numbers belong to inactive results.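 The calls were made as follows: active = mean replicate inhibition score of at least 50 and every replicate individually at or above 50; inconclusive = only one of the two criteria met; inactive = mean below 50 and not all replicates reaching 50.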
# Assay: inhibitors of HIV-1 Env-driven cell-cell fusion, primary screen, HeLa-JRFL effector, CEM21 target cells, luciferase (AID 651610);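 also: 0% = plate neutral controls and 100% = maraviroc near 300 nM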
# Details: active compounds read high; at 16.7 µM unless noted
row,SMILES,inhibition
1,CCSc1nc(-c2ccc(OC)cc2)cc(-c2ccc(OC)cc2)c1C#N,66% [at 12.3 µM] (active)
2,COC(=O)C1CCN(C(=O)COC(=O)c2cc(S(=O)(=O)N3CCOCC3)ccc2C)CC1,72.4% [at 12.3 µM] (active)
3,COc1ccccc1CNC(=O)C1CCN(S(C)(=O)=O)CC1,-69% [at 12.3 µM]
4,CSc1ccc(Oc2cccc3c2S(=O)(=O)N([C@H](C)c2ccccc2)C[C@@H](COCc2ccccc2)O3)cc1C,10.8% [at 12.3 µM]
5,CN(C)CC(=O)Nc1ccc2c(c1)[C@H]1C[C@@H](CC(=O)NCc3ccc(-c4ccccc4)cc3)O[C@H](CO)[C@H]1O2,19.8%
6,CCS(=O)(=O)Nc1ccc2c(c1)C(=O)N(C)[C@H]1CC[C@H](CC(=O)NCc3ccccc3F)O[C@H]1CO2,-0.764%
7,Fc1ccc(N2N=C(c3cccs3)CC2c2ccco2)c(F)c1 (stereo not drawn),55.9% [at 12.3 µM] (active)
8,C[C@@H]1CCCCO[C@@H](CN(C)C(=O)CCC(F)(F)F)[C@H](C)CN([C@@H](C)CO)C(=O)c2cc(NC(=O)CCCN(C)C)ccc2O1,-15.3%
9,CCNC(=O)N(CC)C[C@H]1N[C@@](CC)(C(=O)OC)[C@H]2C(=O)N(Cc3ccccc3)C(=O)[C@@H]12,-2.99% [at 12.3 µM]
10,CCCCNC(=O)C[C@@H]1C[C@@]2(C(=O)OC)CC(C)(C)CC=C2N(Cc2ccco2)C1=O,5.33% [at 12.3 µM]
11,Cc1ccc(S(=O)(=O)Nc2ccc3ncccc3c2)cc1,60.8% [at 12.3 µM] (active)
12,CCCCn1nc(C(=O)Nc2ccc(S(=O)(=O)Nc3ncccn3)cc2)c2ccccc2c1=O,3.69% [at 12.3 µM]
13,O=C(COC(=O)c1ccc(Cl)nc1)NCc1cccs1,13.8% [at 12.3 µM]
14,C[C@@H]1CCCCO[C@H](CN(C)Cc2ccc(Cl)c(Cl)c2)[C@H](C)CN([C@@H](C)CO)C(=O)c2cc(NC(=O)CCC(F)(F)F)ccc2O1,-44.8%
15,C[C@H](CO)N1C[C@H](C)[C@H](CN(C)Cc2ccc(C(=O)O)cc2)Oc2ccc(NS(=O)(=O)c3cn(C)cn3)cc2CC1=O,-3.12%
16,CCN1C(=O)[C@@H]2[C@@H](c3ccc(-c4cccc(Cl)c4)cc3)N3CCC[C@@]3(C(=O)OC)[C@@H]2C1=O,-3.1% [at 12.3 µM]
17,C[C@H](O)C#Cc1ccc2c(c1)O[C@@H](CN(C)CC1CCCC1)[C@H](C)CN([C@@H](C)CO)S2(=O)=O,-37.3%
18,C[C@H]1CN([C@@H](C)CO)C(=O)c2cccc(NS(=O)(=O)c3ccc(Cl)cc3)c2O[C@H]1CN(C)S(=O)(=O)c1ccc(Cl)cc1,-26.5%
